Hits are enriched below; roughly 1.2% of the tested compounds scored in any of these assays.
Sa RN4220 lethal: growth inhibition of S. aureus RN4220, primary screen, OD600; 16 h; inhibition, % (no concentration beside the values); 0.33% of 330,000 active; AID 1259311, 2017; in the data active = inhibition above about 85%;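 also: plate controls were untreated cells for no effect and reference antibiotic for full effect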
PfHsp40 rescue: rescue of yeast from PfHsp40 toxicity, primary screen, S. cerevisiae, ATP luminescence; S. cerevisiae expressing PfHsp40, growth rescue; growth rescue, % at 12.5 µM; 0.68% of 340,000 active; AID 504582, 2011; in the data active = growth rescue above about 28%, passing the limit was not always enough;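 also: yeast W303a lacking pdr1 and pdr3 grown in galactose medium; growth measured after three days at 30 °C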
Vc quorum ag: inducers of Vibrio cholerae quorum light production without autoinducers, primary screen, BH1578 luxS cqsA deficient, single point | V. cholerae BH1578 lux reporter, luminescence, 6 h | activation, % at 18.7 µM | 0.16% of 350,000 active | AID 588436, 2011; in the data active = activation mostly above about 9.7%, no sharp cut-off
Sa ugtP lethal: growth inhibition of ugtP-null S. aureus, primary screen, RN4220 ugtP deletion, OD600. 16 h. growth inhibition, % (concentration not given with the values). 0.54% of 330,000 active. AID 1259309, 2017; in the data active = growth inhibition above about 68%;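 also: plate controls were untreated wells for no effect and antibiotic for full effect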
Mtb bLac sens: beta-lactam sensitization of Mtb H37Rv, H37Rv; M. tuberculosis H37Rv growth with meropenem, percent inhibition; inhibition, % at 25 µM; 0.27% of 330,000 active; call rule not given here;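 also: growth measured after seven days incubation then overnight dye step; 0% = bacteria only wells and 100% = bacteria with antibiotic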
* hit, by the source's call; i = inactive; nt = not tested or not shown.

SMILES	Sa RN4220 lethal	PfHsp40 rescue	Vc quorum ag	Sa ugtP lethal	Mtb bLac sens
O=C(C=Cc1ccco1)NC(=S)Nc1cc(C(F)(F)F)ccc1N1CCOCC1	-4	nt	nt	96*	nt
COc1cccc(-c2ccc(C#N)c(SCC(=O)NCCc3cccc(Cl)c3)n2)c1	5	-1	1	85*	4
CC(=O)c1cccc(N/C=C\C(=O)c2ccc(C)cc2)c1	1	27*	-4	-10	-4
O=[N+]([O-])c1cccc(C=NNc2ccc3ccccc3n2)c1O	nt	241*	1	nt	nt
C=C(C)C1Cc2nc(N)nc(C)c2C1 (stereo unspecified)	2	-1	i	1	-5
COc1cc(OC)c(C(=O)Nc2ccncc2)cc1OC	2	19	i	1	0
CC(C)COC(=O)c1ccc2c(c1O)C(=O)c1ccccc1C2=O	92*	3	1	93*	100
O=C(C/C=N\O)Nc1ccc(Oc2ccccc2)cc1	nt	46*	-1	nt	-2
CCCc1cc(=O)n2[nH]c(C)c(-c3ccccc3)c2n1	-27	2	-1	-7	99
CCOC(=O)N1CCN(S(=O)(=O)c2ccc(C(=O)NNc3nc4cc(C)cc(C)c4s3)cc2)CC1	nt	323*	i	nt	-2
CCCC1COC(Cn2cncn2)(c2ccc(C)cc2)O1 (stereo unspecified)	1	132*	i	2	0
Cc1ccc(S(=O)(=O)N=C(Nc2cc(C)on2)c2ccc(Cl)cc2)cc1	8	nt	nt	-9	nt
Oc1ccc(N=Nc2ccc3ccccc3c2)cc1	99*	72*	1	99*	25
Cc1ccc(C2=C(O)c3ccccc3C(=O)C2=O)cc1	13	2	0	-19	20
CN(C)c1nc(NN=Cc2ccc(Cl)c([N+](=O)[O-])c2)nc(Nc2ccc(F)cc2)n1	48	nt	nt	40	nt
O=C(Nc1ccc([N+](=O)[O-])cc1)Nc1ccc(OC(F)F)c(Cl)c1	99*	0	0	100*	100
CC(C)Cn1c(S(=O)(=O)O)nc2ccccc21	4	-2	i	11	6
CC1CCCCN1S(=O)(=O)c1ccc(C(=O)Nc2nnc(-c3ccccc3Cl)o2)cc1 (stereo unspecified)	98*	0	0	98*	92
Cc1c(-c2ccc(C=NNC(=O)C(=O)Nc3ccccc3F)o2)cccc1[N+](=O)[O-]	6	nt	nt	-1	nt
CC(Cc1ccccc1)=NNC(=O)CNC(=O)/C=C\c1ccccc1	1	nt	nt	11	nt
CCCCCC(=O)Nc1cccc(C2=NOC3(C2)CC(C(N)=O)N(C(=O)Cc2ccc([N+](=O)[O-])cc2)C3)c1 (stereo unspecified)	4	nt	nt	4	nt
S=C(NCCc1ccc(Cl)cc1)NC1CCCCC1	nt	200*	0	nt	18
O=C(N/N=C/c1cn(-c2ccccc2)nc1-c1cc2ccccc2o1)c1ccncc1	nt	180*	0	nt	99
CCC1CCCCN1S(=O)(=O)c1ccc(C(=O)Nc2nnc(-c3ccccc3Cl)o2)cc1 (stereo unspecified)	99*	0	0	98*	94
CCCCNc1c(-c2ccc(-c3cccc(Cl)c3)cc2)nc2ccccn12	1	207*	i	-35	99
SMILES	Sa RN4220 lethal	PfHsp40 rescue	Vc quorum ag	Sa ugtP lethal	Mtb bLac sens
C/C(=N\N=C(/N)SC1CC(=O)N(c2ccc(Cl)c(Cl)c2)C1=O)c1cccs1 (stereo unspecified)	nt	37*	-2	nt	98
C[n+]1c(-c2ccccc2)c2cc(N)ccc2c2ccc(N)cc21	37	128*	0	98*	100
CC(O)C1CNC(=O)C(=O)N1CC(C)(C)C (stereo unspecified)	9	nt	nt	1	nt
CC(O)c1nc2ccccc2n1Cc1ccccc1 (stereo unspecified)	1	0	i	-2	-7
COc1ccc(O)c(C=NNC(=O)CCC(=O)Nc2cccc(C)c2)c1	2	nt	nt	5	nt
Cc1cccc(NC(=O)c2ccc(C(=O)c3ccccc3)cc2)n1	2	0	1	6	29
COc1cc(C=NNC(=O)c2c(-c3ccccc3)noc2C)cc(OC)c1OC	4	nt	nt	-4	nt
